About 79,000 compounds went through this panel and 15% of them were active in at least one assay; those are over-represented in the sample as a whole. A number with no mark means an inactive call. Activity calls are given as the source filed them. No stated cut-off is given here; in the data, active means growth inhibition above about 70%; inactive means the rest.
Assays:
[1] = NCI Yeast Anticancer Drug Screen. Data for the rad50 strain (AID 155);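 further: 0% = growth of vehicle-only cultures of the same strain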; conditions: S. cerevisiae rad50 strain growth inhibition, active compounds read high
Outline: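 Relative growth inhibition (compound vs vehicle) was measured in yeast with a defined repair-gene alteration.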

[2] = NCI Yeast Anticancer Drug Screen. Data for the mec2-1 strain (AID 157); conditions: S. cerevisiae mec2-1 strain, active compounds read high
Outline: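 Strain: mec2-1 (DNA repair/cell cycle alteration). Compound exposure, then growth measured; inhibition expressed relative to vehicle.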

[3] = NCI Yeast Anticancer Drug Screen. Data for the sgs1 mgt1 strain (AID 161);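 further: 0% = growth of cultures given vehicle only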; conditions: S. cerevisiae sgs1 mgt1 strain, active compounds read high
Outline: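 Read-out: growth inhibition vs vehicle controls. Cells: mutant yeast strain deficient in DNA damage repair.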

[4] = NCI Yeast Anticancer Drug Screen. Data for the cln2 rad14 strain (AID 165);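 further: 0% = growth equal to vehicle treated cultures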; conditions: S. cerevisiae cln2 rad14 strain, active compounds read high
Outline: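 Compounds are applied to the cln2 rad14 yeast strain, and growth is then compared with that of vehicle-treated cultures to give inhibition.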

[5] = NCI Yeast Anticancer Drug Screen. Data for the bub3 strain (AID 167); conditions: S. cerevisiae bub3 mutant strain, active compounds read high
Outline: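 Screening used yeast with an engineered genetic alteration affecting cell cycle control. Compound-exposed cultures were compared with vehicle cultures, and reduced growth was taken as inhibition.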

[6] = NCI Yeast Anticancer Drug Screen. Data for the mlh1 rad18 strain (AID 175); conditions: S. cerevisiae mlh1 rad18 strain growth inhibition, active compounds read high
Outline: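 Read-out is yeast growth inhibition, calculated against vehicle-only controls. The compound was applied to a strain engineered with DNA damage repair alterations.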

[7] = at 5.0 µM (retest, dose inferred, filed as 0.5)
[8] = at 50.0 µM (retest, dose inferred, filed as 5.0)

Compound	growth inhibition [1, 7] [%]	growth inhibition [1, 8]	growth inhibition ([1]; at 50.0 µM)	growth inhibition [2, 7] [%]	growth inhibition [2, 8]	growth inhibition ([2]; at 50.0 µM)	growth inhibition [3, 7]	growth inhibition [3, 8]	growth inhibition ([3]; at 50.0 µM)	growth inhibition [4, 7] [%]	growth inhibition [4, 8]	growth inhibition ([4]; at 50.0 µM)	growth inhibition [5, 7] [%]	growth inhibition [5, 8]	growth inhibition ([5]; at 50.0 µM)	growth inhibition [6, 7] [%]	growth inhibition [6, 8]	growth inhibition ([6]; at 50.0 µM)
O=C1c2ccccc2C(=O)c2sccc21	-97	91% (active)	95.8% (active)	-36	51%	84.8% (active)	-43%	62%	93.8% (active)	-56	32%	56.3%	-36	90% (active)	90.5% (active)	-75	92% (active)	93.9% (active)
O=C(NC(=S)Nc1ncc([N+](=O)[O-])s1)c1ccccc1C(=O)NC(=S)Nc1ncc([N+](=O)[O-])s1	-5	78% (active)	69.5%	9	67%	29.6%	19%	47%	80.5% (active)	-6	40%	19.4%				4	87% (active)	79.7% (active)
Cc1ccc(C)c(NC(=O)CC2SC(=Nc3ccccc3Cl)NC2=O)c1 (stereo unspecified)	23	65%	79% (active)	24	60%	58.9%	25%	91% (active)	65.3%				33	85% (active)	75.9% (active)	31	82% (active)	64.5%
C1=C(c2ccccc2)C(c2ccc(OCCN3CCCCC3)cc2)Oc2ccccc21 (stereo unspecified)	39	99% (active)	99.3% (active)	9	99% (active)	99.5% (active)	24%	99% (active)	97.5% (active)	25	99% (active)	98.1% (active)				16	99% (active)	99.5% (active)
CCN(CC)Cc1cc(N=Nc2c(O)ccc3c(N=Nc4ccc(O)c(CN(CC)CC)c4)c(O)ccc23)ccc1O	62	86% (active)	96.4% (active)	-2	53%	85.4% (active)	1%	76% (active)	94.3% (active)	-7	56%	56.6%	-1	61%	65.8%	-1	72% (active)	93.7% (active)
N#CSCc1ccc(Cl)c(CSC#N)c1	18	99% (active)	99% (active)	4	99% (active)	99.3% (active)	8%	99% (active)	98.8% (active)				16	100% (active)	98.8% (active)	10	99% (active)	99% (active)
COc1ccc2nc3cc(Cl)ccc3c(NCCNc3c4ccc(Cl)cc4nc4ccc(OC)cc34)c2c1	34	97% (active)	98.5% (active)	26	97% (active)	92.8% (active)	20%	99% (active)	96.2% (active)				16	97% (active)	99.2% (active)	28	97% (active)	97.3% (active)
COc1ccc(C(=O)C(CCC(=O)/C=C/c2ccccc2)S(C)(=O)=O)cc1 (stereo unspecified)	8	10%	9.25%	-12	15%	3.5%	5%	13%	17.2%	2	-8%	39.9%				0	-5%	2.4%
CC(C(O)c1ccccc1)C(O)(C(F)(F)F)C(F)(F)F (stereo unspecified)	8	13%	8.95%	6	-3%	-7.6%	3%	10%	-15.9%				-2	-7%	-19.6%	18	6%	17.4%
O=C(/C=C\c1ccccc1)N1c2ccccc2CC1c1c[nH]c2ccccc12 (stereo unspecified)	-10	11%	6.35%	-1	17%	-1.7%				-1	1%	36.9%	20	41%	-2.1%	7	11%	12.2%
O=C(O/N=C1/CCC/C1=C\c1ccccc1)c1ccccc1	33	97% (active)	96.5% (active)	46	99% (active)	98.2% (active)	78% (active)	99% (active)	98.8% (active)				15	99% (active)	96.3% (active)	57	98% (active)	98.3% (active)

Source: PubChem BioAssay (NCI)
